In PubChem BioAssay AID1159580 (chemical genetic matrix, 2015):
Values joined by “and” are separate entries in the source; they are usually repeats but may differ in a detail not shown here. Identical values can stand only once. Among all 5,500 compounds or so, about 2,000 (36%) were called active. Another 18% or so got no clear call; they are omitted. No stated cut-off is given here; in the data, active means normalized growth mostly below about 0.91 (no sharp cut-off); inconclusive means no clear call, values can overlap the other calls; inactive means mostly above about 0.92. Some of the results follow.

Assay: chemical genetic growth profiling, strain panel (AID 1159580);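 further: tested at 20 µM; growth read once vehicle control cultures reached saturation at 30 °C; 1 = growth at the plate median or of vehicle wells; lower values mean less growth of the strain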
Conditions: S. cerevisiae deletion strains, growth OD

Measured: normalized growth

C=NC(C(=O)NC1C(=O)N2C1SC(C)(C)C2C(=O)O)c1ccccc1 (configuration not stated)
inactive: locus YAL013W, strain DEP1, hits give low values 1.01 | locus YAL021C, strain ccr4, hits give low values 0.991 | locus YAL026C, strain drs2, hits give low values 0.994 | locus YAL030W, strain snc1, hits give low values 1 | locus YBL061C, strain skt5, hits give low values 1.02 | locus YBR009C, strain hhf1, hits give low values 0.994 | locus YBR021W, strain FUR4, hits give low values 0.999 | locus YBR023C, strain chs3, hits give low values 0.995 | locus YBR171W, strain sec66, hits give low values 1.02 | locus YBR229C, strain ROT2, hits give low values 1 | locus YBR231C, strain swc5, hits give low values 1.02 | locus YBR279W, strain paf1, hits give low values 1 | locus YCL011C, strain gbp2, hits give low values 0.989 | locus YCL016C, strain dcc1, hits give low values 0.986 | locus YCL029C, strain bik1, hits give low values 1.02 | locus YCL061C, strain MRC1, hits give low values 0.991 | locus YCL069W, strain vba3, hits give low values 1.01 | locus YCR088W, strain abp1, hits give low values 1 | locus YDL005C, strain med2, hits give low values 0.998 | locus YDL035C, strain GPR1, hits give low values 1.01 | locus YDL040C, strain nat1, hits give low values 1.01 | locus YDL074C, strain BRE1, hits give low values 0.986 | locus YDL101C, strain DUN1, hits give low values 1.01 | locus YDL134C, strain PPH21, hits give low values 1.01 | locus YDL185W, strain tfp1, hits give low values 1.01 | locus YDL192W, strain arf1, hits give low values 1.01 | locus YDR001C, strain nth1, hits give low values 0.989 | locus YDR069C, strain doa4, hits give low values 1.03 | locus YDR101C, strain arx1, hits give low values 1 | locus YDR137W, strain rgp1, hits give low values 1.01 | locus YDR150W, strain NUM1, hits give low values 1.01 | locus YDR159W, strain sac3, hits give low values 1.07 | locus YDR162C, strain NBP2, hits give low values 1.03 | locus YDR195W, strain ref2 1 | locus YDR297W, strain sur2, hits give low values 1.03 | locus YDR318W, strain mcm21, hits give low values 1.02 | locus YDR334W, strain swr1, hits give low values 1 | locus YDR335W, strain msn5, hits give low values 0.983 | locus YDR388W, hits give low values 1 | locus YDR392W, strain spt3, hits give low values 0.867 | locus YDR502C, strain sam2, hits give low values 1.02 | locus YEL003W, strain gim4, hits give low values 1 | locus YEL037C, strain rad23, hits give low values 0.994 | locus YEL061C, strain CIN8 (second series), hits give low values 0.995 | locus YEL061C, strain CIN8, hits give low values 1 | locus YER015W, strain faa2, hits give low values 0.978 | locus YER016W, strain bim1, hits give low values 1.01 | locus YER110C, hits give low values 1.01 | locus YER111C, strain swi4, hits give low values 1 | locus YER155C, strain BEM2 (second series), hits give low values 1.03 | locus YER155C, strain BEM2, hits give low values 1 | locus YER167W, strain BCK2, hits give low values 1.02 | locus YFR010W, strain ubp6, hits give low values 0.993 | locus YGL078C, strain dbp3, hits give low values 1 | locus YGL086W, strain mad1, hits give low values 1.02 | locus YGL167C, strain pmr1, hits give low values 0.992 | locus YGL173C, strain kem1, hits give low values 1.01 | locus YGL227W, strain vid30, hits give low values 0.996 | locus YGL240W, strain doc1, hits give low values 1.04 | locus YGL248W, strain PDE1, hits give low values 1.02 | locus YGL253W, strain hxk2, hits give low values 1.01 | locus YGR078C, strain PAC10, hits give low values 1.01 | locus YGR135W, strain pre9, hits give low values 1.01 | locus YGR229C, strain SMI1, hits give low values 0.977 | locus YGR252W, strain gcn5, hits give low values 1.07 | locus YHR013C, strain ard1, hits give low values 0.973 | locus YHR027C, strain rpn1, hits give low values 0.992 | locus YHR030C, strain SLT2, hits give low values 1.01 and 1 | locus YHR079C, strain IRE1 (second series), hits give low values 1.01 | locus YHR079C, strain IRE1, hits give low values 1 | locus YHR094C, strain hxt1, hits give low values 1.01 | locus YHR129C, strain ARP1, hits give low values 1.01 | locus YHR142W, strain chs7, hits give low values 0.994 | locus YHR200W, strain rpn10, hits give low values 1.03 | locus YIL066C, strain RNR3, hits give low values 1.01 | locus YIL073C, strain SPO22, hits give low values 1.07 | locus YIL125W, strain kgd1, hits give low values 1.01 | locus YIR030C, strain dcg1, hits give low values 1.02 | locus YJL092W, strain hpr5, hits give low values 0.994 | locus YJL095W, strain BCK1 (second series), hits give low values 1 | locus YJL095W, strain BCK1, hits give low values 1.01 and 0.995 | locus YJL115W, strain asf1, hits give low values 0.973 | locus YJL129C, strain trk1, hits give low values 0.991 | locus YJL134W, strain LCB3, hits give low values 1.01 | locus YJL154C, strain vps35, hits give low values 1 | locus YJL164C, strain tpk1, hits give low values 0.977 | locus YJL166W, strain qcr8, hits give low values 1.02 | locus YJL168C, strain set2, hits give low values 1.01 | locus YJL187C, strain SWE1 (second series), hits give low values 1.01 | locus YJL187C, strain SWE1, hits give low values 1.02 | locus YJR043C, strain POL32, hits give low values 0.992 | locus YJR066W, strain TOR1, hits give low values 0.988
